The record followed here is PubChem BioAssay (NCI).

The nature of test [1]: NCI Yeast Anticancer Drug Screen. Data for the rad50 strain (AID 155).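 Also: 0% = growth of vehicle-only cultures of the same strain.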 The following applies: S. cerevisiae rad50 strain growth inhibition, active compounds read high. The essentials:
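Cells are treated with compound, grown, and their growth is then scored against vehicle-only cultures of the same repair-deficient yeast strain.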

The nature of test [2]: NCI Yeast Anticancer Drug Screen. Data for the mec2-1 strain (AID 157). The following applies: S. cerevisiae mec2-1 strain, active compounds read high. An outline of the steps:
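Yeast mec2-1 mutant treated with compound. Readout: growth inhibition vs vehicle controls.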

The nature of test [3]: NCI Yeast Anticancer Drug Screen. Data for the sgs1 mgt1 strain (AID 161).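 Also: 0% = growth of cultures given vehicle only.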 The following applies: S. cerevisiae sgs1 mgt1 strain, active compounds read high. The essentials: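 Genetically altered yeast, compound exposure, growth inhibition relative to vehicle.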
A short description of test [4]: NCI Yeast Anticancer Drug Screen. Data for the cln2 rad14 strain (AID 165).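 Also: 0% = growth equal to vehicle treated cultures.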 To be noted: S. cerevisiae cln2 rad14 strain, active compounds read high. An outline of the steps:
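cln2 rad14 yeast strain; compound exposure; growth inhibition read vs vehicle controls.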

Test [5] can be described thus: NCI Yeast Anticancer Drug Screen. Data for the bub3 strain (AID 167). To be noted: S. cerevisiae bub3 mutant strain, active compounds read high. The essentials: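 Part of a panel of yeast mutants defective in DNA damage repair or cell cycle regulation. Each strain is grown with compound, and inhibition is calculated relative to solvent-treated cultures.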
Test [6] is described as follows: NCI Yeast Anticancer Drug Screen. Data for the mlh1 rad18 strain (AID 175). To be noted: S. cerevisiae mlh1 rad18 strain growth inhibition, active compounds read high. The essentials: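 Yeast w/ defined DNA-repair lesions; compound exposure; growth vs vehicle controls → % inhibition.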
Setting [7] is: at 5.0 µM (retest, dose inferred, filed as 0.5).
Setting [8] is: at 50.0 µM (retest, dose inferred, filed as 5.0).

Each structure is given as a SMILES string. This is part of a sample that, as a whole, favours compounds with a hit. Of some 79,000 tested, about 15% had one in any assay. Unmarked numbers belong to inactive results. Calls of active or inactive are those of the source. Rule as the data show it: active = growth inhibition above about 70%; inactive = the rest.

In the case of `CC(=O)NC1=C(Nc2ccc(-c3ccc(NC4=C(NC(C)=O)C(=O)c5ccccc5C4=O)cc3)cc2)C(=O)c2ccccc2C1=O`, the growth inhibition in test [1] (setting [7]) is 99% (active); in test [1] (setting [8]) it was 98% (active); in test [1] (at 50.0 µM) it was 99.2% (active); in test [2] (setting [7]), 100% (active); in test [2] (setting [8]), 99% (active); in test [2] (at 50.0 µM), 99.5% (active). For the same compound, the growth inhibition in test [3] (setting [7]) was 100% (active); in test [3] (setting [8]) it was 99% (active); in test [3] (at 50.0 µM), 99.5% (active); in test [4] (setting [7]) it was 99% (active); in test [4] (setting [8]) it was 98% (active); in test [4] (at 50.0 µM), 99.1% (active). Also, the growth inhibition in test [5] (setting [7]) is 99% (active); in test [5] (setting [8]) it was 99% (active); in test [5] (at 50.0 µM) it was 98.7% (active); in test [6] (setting [7]) it was 99% (active); in test [6] (setting [8]), 99% (active); in test [6] (at 50.0 µM), 99.3% (active).

For the compound `CC(=O)N/N=C1/CC[C@@]2(C)C(=CC[C@H]3C4CCC(C(C)CCCC(C)C)[C@@]4(C)CCC32)C1(C)C` (stereo not given in full), the growth inhibition in test [1] (setting [7]) is -23%; in test [1] (setting [8]) it was 79% (active); in test [1] (at 50.0 µM) it was 31.6%; in test [2] (setting [7]), -14%; in test [2] (setting [8]), 83% (active); in test [2] (at 50.0 µM) it was 6.35%. Also, the growth inhibition in test [3] (setting [7]) was -7%; in test [3] (setting [8]), 84% (active); in test [3] (at 50.0 µM) it was 24.8%; in test [4] (setting [7]), -11%; in test [4] (setting [8]), 74% (active); in test [4] (at 50.0 µM), 55.1%. Further, the growth inhibition in test [5] (setting [7]) was -10%; in test [5] (setting [8]) it was 70% (active); in test [5] (at 50.0 µM) it was 29.6%; in test [6] (setting [7]) it was -12%; in test [6] (setting [8]) it was 90% (active); in test [6] (at 50.0 µM) it was 1.3%.

Consider `Cc1cccc2c(CC(=O)O)cccc12`, for which the growth inhibition in test [1] (setting [7]) is -5%; in test [1] (setting [8]), 78% (active); in test [1] (at 50.0 µM), 78.7% (active); in test [2] (setting [7]), 7%; in test [2] (setting [8]), 82% (active); in test [2] (at 50.0 µM) it was 77.7% (active). Besides, the growth inhibition in test [3] (setting [7]) was 1%; in test [3] (setting [8]), 81% (active); in test [3] (at 50.0 µM), 52.5%; in test [4] (setting [7]), 19%; in test [4] (setting [8]), 61%; in test [4] (at 50.0 µM) it was 71.8% (active). Moreover, the growth inhibition in test [5] (setting [7]) is -1%; in test [5] (setting [8]), 95% (active); in test [5] (at 50.0 µM), 75% (active); in test [6] (setting [7]), 4%; in test [6] (setting [8]) it was 88% (active); in test [6] (at 50.0 µM) it was 78.5% (active).

With `O=C1C=CC(=C(c2ccccc2)c2ccc(O)cc2)C=C1`, the growth inhibition in test [1] (setting [7]) was -5%; in test [1] (setting [8]) it was 75% (active); in test [1] (at 50.0 µM), 31.3%; in test [2] (setting [7]) it was -8%; in test [2] (setting [8]), 72% (active); in test [2] (at 50.0 µM), 80.3% (active). The growth inhibition in test [3] (setting [7]) is -5%; in test [3] (setting [8]), -27%; in test [3] (at 50.0 µM), 65.3%; in test [4] (setting [7]), -7%; in test [4] (setting [8]) it was 76% (active); in test [4] (at 50.0 µM), 27.6%. Besides, the growth inhibition in test [5] (setting [7]) is -8%; in test [5] (setting [8]), 92% (active); in test [5] (at 50.0 µM), 92.2% (active); in test [6] (setting [7]), 2%; in test [6] (setting [8]) it was 86% (active); in test [6] (at 50.0 µM), 81% (active).

`O=C(CCCN1CCC2(CC1)CC(c1ccccc1)OC2=O)c1ccc(F)cc1` (stereo not given): the growth inhibition in test [1] (setting [7]) was 48%; in test [1] (setting [8]) it was 76% (active); in test [1] (at 50.0 µM), 86.3% (active); in test [2] (setting [7]), 33%; in test [2] (setting [8]), 65%; in test [2] (at 50.0 µM), 87.9% (active). Further, the growth inhibition in test [3] (setting [7]) is 44%; in test [3] (setting [8]), 87% (active); in test [3] (at 50.0 µM), 94.7% (active); in test [4] (setting [7]), 41%; in test [4] (setting [8]), 84% (active); in test [4] (at 50.0 µM), 89.8% (active). Moreover, the growth inhibition in test [5] (setting [7]) was 39%; in test [5] (setting [8]) it was 90% (active); in test [5] (at 50.0 µM), 95.2% (active); in test [6] (setting [7]), 34%; in test [6] (setting [8]), 63%; in test [6] (at 50.0 µM), 95.9% (active).

Turning to `CC1=NOC(=O)C1N=Nc1ccc(Br)cc1C` (stereo not given), the growth inhibition was 99% (active) in test [1] (setting [7]); 95% (active) in test [1] (setting [8]); 93% (active) in test [1] (at 50.0 µM); 100% (active) in test [2] (setting [7]); 96% (active) in test [2] (setting [8]); 94.6% (active) in test [2] (at 50.0 µM). The growth inhibition in test [3] (setting [7]) was 99% (active); in test [3] (setting [8]), 94% (active); in test [3] (at 50.0 µM) it was 94.8% (active); in test [4] (setting [7]), 99% (active); in test [4] (setting [8]) it was 94% (active); in test [4] (at 50.0 µM), 92.8% (active). Further, the growth inhibition was 99% (active) in test [5] (setting [7]); 96% (active) in test [5] (setting [8]); 94.5% (active) in test [5] (at 50.0 µM); 99% (active) in test [6] (setting [7]); 94% (active) in test [6] (setting [8]); 90.5% (active) in test [6] (at 50.0 µM).

Take `CN1C(=O)C(Cl)(C(Cl)(Cl)S(=O)(=O)O)C(=O)c2ccccc21` (stereo not given): the growth inhibition is -3% in test [1] (setting [7]); 95% (active) in test [1] (setting [8]); 42% in test [1] (at 50.0 µM); 1% in test [2] (setting [7]); 99% (active) in test [2] (setting [8]); 18.3% in test [2] (at 50.0 µM). Further, the growth inhibition is 1% in test [3] (setting [7]); 98% (active) in test [3] (setting [8]); -8.1% in test [3] (at 50.0 µM); 3% in test [4] (setting [7]); 96% (active) in test [4] (setting [8]); 34.5% in test [4] (at 50.0 µM). Further, the growth inhibition is 0% in test [5] (setting [7]); 97% (active) in test [5] (setting [8]); 4.2% in test [5] (at 50.0 µM); -1% in test [6] (setting [7]); 97% (active) in test [6] (setting [8]); 27.5% in test [6] (at 50.0 µM).

`Cc1c2[nH]c3ccc(Br)cc3c2c(C)c2[nH]ccc(=O)c12`: the growth inhibition in test [1] (setting [7]) is -5%; in test [1] (setting [8]), 72% (active); in test [1] (at 50.0 µM), 98.9% (active); in test [2] (setting [7]), -8%; in test [2] (setting [8]) it was 59%; in test [2] (at 50.0 µM), 98.7% (active). Moreover, the growth inhibition in test [3] (setting [7]) was -17%; in test [3] (setting [8]), 28%; in test [3] (at 50.0 µM), 99% (active); in test [4] (setting [7]), -26%; in test [4] (setting [8]), 57%; in test [4] (at 50.0 µM), 97% (active). For the same compound, the growth inhibition is 2% in test [5] (setting [7]); 81% (active) in test [5] (setting [8]); 98.3% (active) in test [5] (at 50.0 µM); -11% in test [6] (setting [7]); 96% (active) in test [6] (setting [8]); 96.8% (active) in test [6] (at 50.0 µM).

With `O=C1c2c(Br)c(Br)c(Br)c(Br)c2C(=O)N1c1nccs1`, the growth inhibition in test [1] (setting [7]) is -1%; in test [1] (setting [8]) it was 51%; in test [1] (at 50.0 µM) it was 75.4% (active); in test [2] (setting [7]) it was -4%; in test [2] (setting [8]), 72% (active); in test [2] (at 50.0 µM) it was 70.8% (active). Also, the growth inhibition in test [3] (setting [7]) was -10%; in test [3] (setting [8]), 54%; in test [3] (at 50.0 µM) it was 75% (active); in test [4] (setting [7]), -20%; in test [4] (setting [8]), 25%; in test [4] (at 50.0 µM), 45.5%. Also, the growth inhibition was 11% in test [5] (setting [7]); 70% (active) in test [5] (setting [8]); 69.4% in test [5] (at 50.0 µM); 21% in test [6] (setting [7]); 72% (active) in test [6] (setting [8]); 72.3% (active) in test [6] (at 50.0 µM).

Regarding `Nc1nc(Cc2ccccc2)nc(Cc2ccccc2)c1-c1ccccc1`, the growth inhibition is 25% in test [1] (setting [7]); 97% (active) in test [1] (setting [8]); 96.4% (active) in test [1] (at 50.0 µM); -2% in test [2] (setting [7]); 98% (active) in test [2] (setting [8]); 96.5% (active) in test [2] (at 50.0 µM). Further, the growth inhibition in test [3] (setting [7]) is 6%; in test [3] (setting [8]) it was 98% (active); in test [3] (at 50.0 µM) it was 96.8% (active); in test [4] (setting [7]) it was 4%; in test [4] (setting [8]), 95% (active); in test [4] (at 50.0 µM) it was 94.1% (active). Besides, the growth inhibition in test [5] (setting [7]) was 15%; in test [5] (setting [8]), 98% (active); in test [5] (at 50.0 µM) it was 96% (active); in test [6] (setting [7]), 4%; in test [6] (setting [8]), 97% (active); in test [6] (at 50.0 µM), 95.6% (active).
